In PubChem BioAssay (Tox21):
Results filed as inconclusive are left out. Calls of active or inactive are those of the source. Unless noted, calls follow the shape of the dose curve; as a rule, active = well fitted curve in the direction sought with a large enough effect in the repeat runs; inconclusive = weak or mixed curves; inactive = no such curve, though single readings can be large; an effect the other way counts as inactive or inconclusive.

Experiments:
[1] = qHTS assay to identify small molecule antagonists of the glucocorticoid receptor (GR) signaling pathway - cell viability counter screen (AID 720693); also: nearly all actives have a fitted effect of over 55% in size
[2] = qHTS assay for identifying genotoxic compounds that show differential cytotoxicity against isogenic chicken DT40 cell lines with known DNA damage response pathways - wild type cell line (AID 743012); also: nearly all actives have a fitted effect of over 60% in size
Procedure, shortened: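 First, wild type DT40 cells were plated at 300 per well and equilibrated about 0.5 h at 37 C/5% CO2. Next, compounds in DMSO were added and exposure lasted 40 h. Finally, CellTiter-Glo was added for 30 min at room temperature and luminescence recorded.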

[3] = qHTS assay for identifying genotoxic compounds that show differential cytotoxicity against isogenic chicken DT40 cell lines with known DNA damage response pathways - Rev3 mutant cell line (AID 743014); also: nearly all actives have a fitted effect of over 55% in size
[4] = qHTS assay for identifying genotoxic compounds that show differential cytotoxicity against isogenic chicken DT40 cell lines with known DNA damage response pathways - Rad54/Ku70 mutant cell line (AID 743015); also: nearly all actives have a fitted effect of over 60% in size
[5] = qHTS assay to identify small molecule antagonists of the androgen receptor (AR) signaling pathway - cell viability counter screen (AID 743033; also: nearly all actives have a fitted effect of over 45% in size)
[6] = qHTS assay to identify small molecule antagonists of the androgen receptor (AR) signaling pathway using the MDA cell line - cell viability counter screen (AID 743041; also: nearly all actives have a fitted effect of over 45% in size)
Procedure, shortened: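 Same-well cytotoxicity was assessed by CellTiter-Fluor in MDA-kb2 AR-luc cells after 16 h of compound treatment under R1881 agonism.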

[7] = qHTS assay to identify small molecule antagonists of the thyroid receptor (TR) signaling pathway - cell viability counter screen (AID 743064); also: nearly all actives have a fitted effect of over 50% in size
Procedure, shortened: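 Viability of T3-stimulated (1 nM final) GH3.TRE-Luc cells is measured by CellTiter-Fluor fluorescence after 23.5 h compound exposure at 37 °C plus 30 min reagent incubation.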

[8] = target: Androgen receptor (Homo sapiens) (UniProt P10275); test: qHTS assay to identify small molecule antagonists of the androgen receptor (AR) signaling pathway (AID 743035; active = well fitted inhibition curve with a large enough effect in the signal ratio in the repeat runs, not every such curve was filed as active; the % refers to the signal ratio)
Sequence of Androgen receptor (Homo sapiens) (P10275 whole entry, looked up): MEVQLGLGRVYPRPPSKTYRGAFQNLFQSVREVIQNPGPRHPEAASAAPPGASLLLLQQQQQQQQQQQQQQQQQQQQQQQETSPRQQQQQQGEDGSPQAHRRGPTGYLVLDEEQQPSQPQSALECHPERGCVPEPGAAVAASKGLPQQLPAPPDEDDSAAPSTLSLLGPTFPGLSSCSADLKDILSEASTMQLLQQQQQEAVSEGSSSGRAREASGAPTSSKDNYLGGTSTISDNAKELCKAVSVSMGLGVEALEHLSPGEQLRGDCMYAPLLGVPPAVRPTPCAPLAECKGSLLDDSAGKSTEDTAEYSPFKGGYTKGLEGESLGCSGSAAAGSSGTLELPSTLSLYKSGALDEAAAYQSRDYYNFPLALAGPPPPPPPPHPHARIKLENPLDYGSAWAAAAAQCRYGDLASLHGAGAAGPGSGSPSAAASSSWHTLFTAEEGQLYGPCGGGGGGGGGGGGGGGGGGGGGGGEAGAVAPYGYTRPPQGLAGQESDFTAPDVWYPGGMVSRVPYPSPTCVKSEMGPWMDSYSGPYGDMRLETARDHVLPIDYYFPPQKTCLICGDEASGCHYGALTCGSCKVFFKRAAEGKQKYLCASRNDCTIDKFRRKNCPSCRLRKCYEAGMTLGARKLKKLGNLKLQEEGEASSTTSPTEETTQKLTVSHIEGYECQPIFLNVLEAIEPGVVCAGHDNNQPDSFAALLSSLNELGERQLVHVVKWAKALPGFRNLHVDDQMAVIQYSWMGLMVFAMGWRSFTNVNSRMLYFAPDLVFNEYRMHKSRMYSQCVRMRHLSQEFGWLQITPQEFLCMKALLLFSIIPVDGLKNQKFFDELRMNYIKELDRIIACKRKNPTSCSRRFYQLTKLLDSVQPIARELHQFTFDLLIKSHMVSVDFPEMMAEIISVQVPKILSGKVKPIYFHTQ
Procedure, shortened: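 Beta-lactamase FRET read (2 h RT incubation with LiveBLAzer B/G) following 16 h of compound plus R1881 treatment of AR-UAS-bla HEK293 cells, which had been pre-incubated 4 h at 37C.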

[9] = target: Androgen receptor (Homo sapiens) (UniProt P10275); test: qHTS assay to identify small molecule agonists of the androgen receptor (AR) signaling pathway using the MDA cell line (AID 743040; also: nearly all actives have a fitted effect of over 20% in size)
Procedure, shortened: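 Human breast carcinoma MDA-kb2 reporter cells (MMTV-luc, AR/GR elements) were treated for 16 h at 37C in 0% CO2 following a 5 h settling period. Signal was quantified by ONE-Glo luminescence.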

[10] = target: Androgen receptor (Homo sapiens) (UniProt P10275); test: qHTS assay to identify small molecule antagonists of the androgen receptor (AR) signaling pathway using the MDA cell line (AID 743042; also: nearly all actives have a fitted effect of over 55% in size)
Procedure, shortened: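 MDA-kb2 breast carcinoma cells carrying MMTV-luciferase (AR/GR responsive) were co-treated with compounds and the agonist R1881 for 16 h at 37C. Inhibition read as ONE-Glo luminescence; CellTiter-Fluor fluorescence measured in parallel for cytotoxicity.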
% is scaled to controls: 0 for no effect and ±100 for the full control effect.

CCCCCC(CC)OC(=O)CCCOc1ccc(Cl)cc1Cl (stereo unspecified)
inactive: outcome [1] | Potency [2] | Potency [3] | Potency [4] | outcome [5] | outcome [6] | Potency [7]

COc1cc(C(=O)NC2CCCNC2)cc(OC)c1OC (stereo unspecified)
inactive: outcome [1] | Potency [2] | Potency [3] | Potency [4] | outcome [5] | outcome [6]

CCN1CCN(C(=O)N[C@@H](C(=O)N[C@@H]2C(=O)N3[C@@H]2SC(C)(C)[C@H]3C(=O)O)c2ccccc2)C(=O)C1=O
inactive: outcome [1] | Potency [2] | Potency [3] | Potency [4] | outcome [5] | outcome [6] | Potency [7]

CC(C)(Sc1cc(C(C)(C)C)c(O)c(C(C)(C)C)c1)Sc1cc(C(C)(C)C)c(O)c(C(C)(C)C)c1
inactive: outcome [1] | Potency [2] | Potency [3] | Potency [4] | outcome [5] | outcome [6] | Potency [7]

CCCCC(CC)COC(=O)CC#N (stereo unspecified)
inactive: outcome [1] | Potency [2] | Potency [3] | Potency [4] | outcome [5] | outcome [6] | Potency [7]

N#Cc1ccccc1C#N
inactive: outcome [1] | Potency [2] | Potency [3] | Potency [4] | outcome [5] | outcome [8] | outcome [9] | outcome [6] | outcome [10] | Potency [7]

Cc1ccc(O)c([N+](=O)[O-])c1
inactive: outcome [1] | Potency [2] | Potency [3] | Potency [4]

CN(C)CCC[C@@]1(c2ccc(F)cc2)OCc2cc(C#N)ccc21
inactive: outcome [1] | Potency [2] | Potency [3] | Potency [4] | outcome [5] | outcome [6] | Potency [7]

CCOC(=O)CC
inactive: outcome [1] | Potency [2] | Potency [3] | Potency [4] | outcome [5] | outcome [6] | Potency [7]

CN1CCN(C(=O)C2CCCCC2)CC1
inactive: outcome [1] | Potency [2] | Potency [3] | Potency [4] | outcome [5] | outcome [6]

N[C@H]1C(O)O[C@H](CO)[C@@H](O)[C@@H]1O (stereo partly specified)
inactive: outcome [1] | Potency [2] | Potency [3] | Potency [4] | outcome [5] | outcome [8] | outcome [9] | outcome [10] | Potency [7]

COCc1nnc(-c2ccc[n+]([O-])c2)n1-c1c(Cl)c(Cl)cc2[nH]c(=O)c(=O)[nH]c12
inactive: outcome [1] | Potency [2] | Potency [3] | Potency [4] | outcome [5] | outcome [9] | outcome [10] | Potency [7]

CC(C)CC(O)Cc1ccccc1 (stereo unspecified)
inactive: outcome [1] | Potency [2] | Potency [3] | Potency [4] | outcome [5] | outcome [8] | outcome [9] | outcome [6] | outcome [10] | Potency [7]

NNC(=O)OCc1ccccc1
inactive: outcome [1] | Potency [2] | Potency [3] | Potency [4] | outcome [5] | outcome [8] | outcome [9] | outcome [6] | outcome [10] | Potency [7]

O=C(O)Cc1c(Cl)ccc(Cl)c1Cl
inactive: outcome [1] | Potency [2] | Potency [3] | Potency [4] | outcome [5] | outcome [6] | Potency [7]

CC(C)=CCC/C(C)=C\C#N
inactive: outcome [1] | Potency [2] | Potency [3] | Potency [4]

CNC(C)=O
inactive: outcome [1] | Potency [2] | Potency [3] | Potency [4] | outcome [5] | outcome [6] | Potency [7]

CCCCCCCCCCCCCC(=O)OCC
inactive: outcome [1] | Potency [2] | Potency [3] | Potency [4] | outcome [5] | outcome [6] | Potency [7]

Cc1cc(O)c(Cl)cc1C
inactive: outcome [1] | Potency [2] | Potency [3] | Potency [4] | outcome [5] | outcome [6] | Potency [7]

CCCCCCCCS(=O)(=O)O
inactive: outcome [1] | Potency [2] | Potency [3] | Potency [4] | outcome [5] | outcome [6]

CC1(C)CC(N)CC(C)(C)N1
inactive: outcome [1] | Potency [2] | Potency [3] | Potency [4] | outcome [5] | outcome [6] | Potency [7]

c1coc(Cn2cccc2)c1
inactive: outcome [1] | Potency [2] | Potency [3] | Potency [4] | outcome [5]

CN(C)CCCN(C)C
inactive: viability change, negative = cytotoxic [1] 3.46% [at 7.04 µM] | activity change, negative = cytotoxicity [2] -5.84% [at 8.52 µM] | activity, negative = cytotoxicity [3] -13% [at 8.53 µM] | activity change, negative = cytotoxicity [4] 3.34% [at 8.55 µM] | activity change, negative = cytotoxicity [5] 3.01% [at 7.04 µM] | viability change, negative = cytotoxic [6] 5.47% [at 8.47 µM] | activity change, negative = cytotoxic [7] 20.5% [at 8.44 µM]

Cc1ccc2cccnc2c1
inactive: outcome [1] | Potency [2] | Potency [3] | Potency [4] | outcome [5] | outcome [8] | outcome [9] | outcome [6] | outcome [10] | Potency [7]

CCCCCCCCOCCC#N
inactive: outcome [1] | Potency [2] | Potency [3] | Potency [4] | outcome [5] | outcome [6] | Potency [7]

CC[C@@]1(c2ccccc2)NC(=O)N(C)C1=O
inactive: outcome [1] | Potency [2] | Potency [3] | Potency [4] | outcome [5] | outcome [6] | Potency [7]

CC(=O)OC1CCC(C(C)(C)C)CC1 (stereo unspecified)
inactive: outcome [1] | Potency [2] | Potency [3] | Potency [4] | outcome [5] | outcome [8] | outcome [9] | outcome [6] | outcome [10] | Potency [7]
